Data taken from PubChem BioAssay AID2653 (National Center for Advancing Translational Sciences (NCATS), 2010).
Inconclusive results are not listed. A number with no mark means an inactive call. Calls come from the whole dose curve; as a rule, active = well fitted curve in the direction sought with a large enough effect; inconclusive = small, poorly fitted or top-dose-only effect, or another doubt; inactive = no such curve, though single readings can be large or run the other way.

Assay: Secondary Assay for Activators of Human Pyruvate Kinase M2 isoform - Cell Titer Glo Cytotoxicity for Probe SAR; note: % of control where 0% means no effect
Conditions: HeLa viability, CellTiter-Glo ATP luminescence, 24 h; series mostly up to 58.2 µM; activity change, negative = cytotoxicity: at the top concentration
Experimental: NIH Chemical Genomics Center [NCGC]
Matthew G. Vander Heiden, M.D., Ph.D. [Harvard Medical School, 77 Avenue Louis Pasteur, Boston, MA 02115]
We have identified a series of activators of the M2 isoform of human pyruvate kinase. The assay described here examines the cytotoxicity of these compounds by measuring the total ATP content of Hela cells after 24 hrs of exposure to compound.
500 Hela cells/ 4ul in media (DMEM with high glucose, 10% FBS, 1x Pen Strep, 1x NEAA) were dispensed into a white solid 1536-microwell plate with a Thermo Multidrop. The plates were incubated at 37 degrees Celsius for 24 hours. The cells were then treated with compounds using the Kalypsys pin tool, delivering 23 nl of test compounds and the control doxorubicin. The plates were then incubated for an additional 24 hours at 37 degrees C after which 4 ul of Promega Cell-Titer Glo was dispensed using the Thermo Multidrop. The plates were incubated at room temperature for 10 min before reading luminescence on the Perkin Elmer ViewLux with images collected with 2x binning and a 5 sec exposure time.

Going from `Cc1ccc(NS(=O)(=O)c2ccc3c(c2)N(C)C(=O)CO3)cc1C` to `Cc1ccc(NS(=O)(=O)c2ccc3c(c2)n(C)c(=O)n3C)cc1C`, the “activity change, negative = cytotoxicity” value rises from -26.7% to -15.9%.

Compared with `Cc1ccc(N2C(=O)c3ccccc3C2=O)c(C)c1`, `COc1cccc(N2C(=O)c3ccccc3C2=O)c1` is higher in “activity change, negative = cytotoxicity” value: -18.8% for the first, 3.46% for the second.

Compared with `Cc1ccc(NS(=O)(=O)c2ccc(-c3ccccc3)cc2)cc1C`, `O=C1CCc2cc(S(=O)(=O)Nc3ccc(-c4ccccc4)cc3)ccc2N1` is lower in “activity change, negative = cytotoxicity” value: 1.34% for the first, -9.66% for the second.

First: O=C1CCc2cc(S(=O)(=O)Nc3cccc(Br)c3)ccc2N1
Second: O=C1CCc2cc(S(=O)(=O)Nc3cccc(C(F)(F)F)c3)ccc2N1
The “activity change, negative = cytotoxicity” value of the first is higher: -2.99% for the first, -44.3% for the second.

Going from `Cc1ccccc1NS(=O)(=O)c1ccc2c(c1)CCC(=O)N2` to `O=C1CCc2cc(S(=O)(=O)Nc3ccccc3Cl)ccc2N1`, the “activity change, negative = cytotoxicity” value rises from -15.2% to -10.2%.

Going from `Cc1ccc(OC2=NS(=O)(=O)c3ccccc32)cc1` to `Cc1ccccc1OC1=NS(=O)(=O)c2ccccc21`, the “activity change, negative = cytotoxicity” value falls from 5.54% to 2.36%.

First: COc1cccc(N2C(=O)c3ccccc3C2=O)n1
Second: O=C1c2ccccc2C(=O)N1c1cccnc1
The “activity change, negative = cytotoxicity” value of the first is higher: -1.67% for the first, -29.8% for the second.

Going from `O=C1CCc2cc(S(=O)(=O)Nc3ccccn3)ccc2N1` to `O=C1CCc2cc(S(=O)(=O)NCc3ccccc3)ccc2N1`, the “activity change, negative = cytotoxicity” value falls from -2.99% to -12.7%.

Going from `N#Cc1ccc(NS(=O)(=O)c2ccc3c(c2)CCC(=O)N3)cc1` to `O=C1CCc2cc(S(=O)(=O)Nc3ccc4c(c3)OCCO4)ccc2N1`, the “activity change, negative = cytotoxicity” value falls from 0.329% to -28.2%.

First: O=C1c2ccccc2C(=O)N1c1cnc2ccccc2c1
Second: O=C1c2ccccc2C(=O)N1c1cccc2cccnc12
The “activity change, negative = cytotoxicity” value of the first is higher: 0.801% for the first, -23.4% for the second.

Going from `Cc1ccn2c(NCc3ccco3)c(-c3ccccc3)nc2c1` to `Cc1ccccc1Nc1c(-c2ccccc2)nc2cccc(C)n12`, the “activity change, negative = cytotoxicity” value falls from -7.39% to -16.5%.

First: O=C1c2ccccc2C(=O)N1Cc1ccncc1
Second: O=C1c2ccccc2C(=O)N1c1ccc(Cl)cc1
The “activity change, negative = cytotoxicity” value of the first is higher: -13.8% for the first, -19.6% for the second.

First: O=C1c2ccccc2C(=O)N1c1cccc2cnccc12
Second: O=C1c2ccccc2C(=O)N1c1nccs1
The “activity change, negative = cytotoxicity” value of the first is higher: -2.96% for the first, -15.3% for the second.

Going from `Cc1ccc(NS(=O)(=O)c2cc3c(cc2N2CCCCC2)NC(=O)CC3)cc1C` to `Cc1ccc(NS(=O)(=O)c2cc3c(cc2F)NC(=O)CC3)cc1C`, the “activity change, negative = cytotoxicity” value rises from -17.1% to -6.84%.

First: CN(C)c1cccc(S(=O)(=O)N2CCCN(S(=O)(=O)c3ccc4c(c3)OCCO4)CC2)c1
Second: CCNc1cccc(S(=O)(=O)N2CCCN(S(=O)(=O)c3ccc4c(c3)OCCO4)CC2)c1
The “activity change, negative = cytotoxicity” value of the first is lower: -21.2% for the first, -20.9% for the second.

Compared with `O=C1CCc2cc([S+](=O)([O-])Nc3ccc(N[S+](=O)([O-])c4ccc5c(c4)CCC(=O)N5)cc3)ccc2N1`, `O=C1CCc2cc(S(=O)(=O)Nc3cccc(-c4ccccc4)c3)ccc2N1` is lower in “activity change, negative = cytotoxicity” value: -12.1% for the first, -25.3% for the second.

Compared with `Cc1ccc(NS(=O)(=O)c2cc3c(cc2C)NC(=O)CO3)cc1C`, `Cc1ccc(NS(=O)(=O)c2cc3c(cc2C)OCC(=O)N3)cc1C` is lower in “activity change, negative = cytotoxicity” value: -0.698% for the first, -12% for the second.

Compared with `Cc1ccc(NS(=O)(=O)c2cccc(C(=O)O)c2)cc1C`, `Cc1nc(-c2ccc(S(=O)(=O)Nc3ccc(C)c(C)c3)s2)cs1` is lower in “activity change, negative = cytotoxicity” value: 22% for the first, -17.5% for the second.

Going from `CN=c1nc(-c2ccccc2)n(-c2ccccc2)s1` to `Cc1ccc(NS(=O)(=O)c2cc3c(cc2/C=C/c2ccccc2)NC(=O)CO3)cc1C`, the “activity change, negative = cytotoxicity” value falls from -22.6% to -22.7%.

First: CNc1cccc(S(=O)(=O)N2CCN(S(=O)(=O)c3ccc4c(c3)OCCO4)CC2)c1
Second: COc1cccc(Cn2ncc3c4sc(S(C)=O)cc4n(C)c3c2=O)c1 (stereo not given)
The “activity change, negative = cytotoxicity” value of the first is lower: -2.61% for the first, -2.09% for the second.
